# Screens as filed in PubChem.
# In the library only some 11% were active in any assay of this set; here they are far more common.
# Pf growth 96h = inhibits malaria parasite growth, 96 h; AID 504834; P. falciparum luciferase reporter growth, 96 h; 320,000 tested, 6.9% active; Potency, µM (doses to about 28.7 µM), for inactives: top-dose activity change, negative = inhibition, usual class: inhibitors
#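 P. falciparum expressing integrated firefly luciferase, in erythrocytes at 2% hematocrit, 0.05% parasitemia, incubated with compounds 96 h at 37 C, 5% CO2. Growth inhibition read as loss of luminescence; two-generation exposure targets delayed-death apicoplast inhibitors.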
# HCV inhibitor = blocks hepatitis C virus; Huh7.5.1 HCVcc-Cre infection, luciferase reporter, 44 h; Potency, µM (highest dose often 41.8 µM), inactives show top-dose activity change, negative = inhibition, usual class: inhibitors; 340,000 tested, 3.4% active
#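 A cell-based infection assay in which seeded cells (1,000 per well) receive test compound after 4 h, are inoculated with HCVcc-Cre at approximately 0.5 moi, and are incubated 44 h before luminescence detection.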
# AMA1 RON2 block = inhibitors of Plasmodium falciparum AMA1-RON2 interaction. Potency, µM (highest dose often 58.2 µM), for inactives: at the highest dose activity change, negative = inhibition, most hits filed as inhibitors. 360,000 tested, 0.2% active. AID 720542. AlphaScreen AMA1-biotinylated RON2 peptide binding;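 further: 0% = vehicle wells and -100% = peptide control; nearly all actives have a fitted effect of over 45% in size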
#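 AMA1 (3D7) with his tag at 25 nM final met compounds first, then biotinylated RON2 peptide at 25 nM; detection used donor plus acceptor beads, 10 µg/mL apiece, read by AlphaScreen after 30 min at room temperature.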
# Pf growth 48h = inhibits P. falciparum growth in the first generation, 48 h. Potency, µM (doses to about 28.7 µM), inactives show top-dose activity change, negative = inhibition, most hits filed as inhibitors. P. falciparum luciferase growth in erythrocytes, 48 h. 310,000 tested, 5.9% active
#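 A one-generation exposure of luciferase-tagged malaria parasites in RPMI 1640/Albumax erythrocyte culture, 37 C and 5% CO2. Inhibition is inferred from decreased luminescence after adding detection reagent.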
# The depositor's hits bear a star; ? = inconclusive; . = no result shown; [ ] = another dose, or the depositor's remark. The call rests on the fitted dose curve; in most records, active means well fitted curve in the direction sought with a large enough effect; inconclusive means small, poorly fitted or top-dose-only effect, or another doubt; inactive means no such curve, though single readings can be large; an effect the other way counts as inactive or inconclusive. Unless noted, on the % scale 0 is the no-effect control and ±100 the full control effect; potency means the concentration at half of the fitted maximal effect.
SMILES,Pf growth 96h,HCV inhibitor,AMA1 RON2 block,Pf growth 48h
CC(=O)OC(COC1C[C@@H]2CC[C@@]1(C)C2(C)C)C[N+]1(C)CCCCC1 (stereo partly specified),2.9µM*,29%,5%,3.3µM*
COc1ccc(/C(N)=N/OC(=O)c2ccc(OC)c([N+](=O)[O-])c2)cc1OC,32%[5.75 µM],35µM*,0%,?
CCCS(=O)(=O)c1c(S(=O)(=O)CCC)c2cnccn2c1C(=O)c1ccc(OC)cc1,?,19%,0%,10µM*
Cc1cccc(C(=O)N/N=C/c2ccc[nH]2)c1,81%,?,3%,0%
Cc1ccccc1CN(C)C(=O)c1ccc2ccccc2n1,4%,9%,12%,8%
CCCn1c(NC(=O)CSCC(=O)Nc2cc(C)on2)nc2ccccc21,?,?,70%,?
CC12CC(NC(=O)N1c1cccc(C(=O)N3CCN(c4ccccc4)CC3)c1)c1ccccc1O2 (stereo unspecified),?,-30%,-2%,8.3µM*
CCC(C)NCCC(=O)Nc1ccc(Cl)c(S(=O)(=O)Nc2ccc(Cl)cc2)c1 (stereo unspecified),9.3µM*,?,-10%,10µM*
CCCCn1c(N)c(N(CCC(C)C)C(=O)CN2C(=O)C3CCCCC3C2=O)c(=O)[nH]c1=O (stereo unspecified),-6%,-14%,-9%,2%
CC(C)OC(=O)c1nnn(-c2nonc2N)c1CN1CCCCCC1,.,8%,25%,?
COc1ccc(CSCC(=O)Nc2ccccc2)cc1[N+](=O)[O-],59%,-3%,8%,18%
O=C(NC1CCCC1)C(c1ccncc1)N(C(=O)c1csnn1)c1ccccc1 (stereo unspecified),5.9µM*,19%,-6%,17%
COc1ccc(N2CCN(C(=O)C(=O)c3cn(CC(=O)N4CCCC4)c4ccccc34)CC2)cc1,.,.,-5%,.
CCCCn1c(N)c(N(CCOC)C(=O)CSc2nc3ccc(C)cc3[nH]2)c(=O)[nH]c1=O,9.3µM*,15%,-9%,?
CCOC(=O)c1c(C)nc2sc3c(=O)n(-c4ccc(C(C)=O)cc4)nnc3c2c1-c1ccc(OC)cc1,-14%,8.9µM*,-19%,?
N=C(SC1CC(=O)N(c2ccc(F)cc2)C1=O)N1N=C(c2ccccc2)CC1c1ccccc1 (stereo unspecified),33%,35%,-8%,2.1µM*
CCC(C)c1ccc(O)c(NC(=S)NC(=O)c2cccnc2)c1 (stereo unspecified),26%,-8%,104%,?
CC1=CC(=O)C=CC1=Nc1ccc(N(C)C)cc1,.,.,4µM*,.
COc1ccc(CN2C(=O)c3cccnc3C2Nc2cc(Cl)ccc2OC)cc1 (stereo unspecified),?,-9%,?,5.2µM*
CCOC(=O)c1c(NC(=S)N2CCCCC2)sc2c1CCN(C(=O)OCC)C2,?,-69%,0%,?
Cc1cc(Nc2ccc3ccccc3c2)n2ncnc2n1,-6%,-17%,7%,0.13µM*
Cc1nc(Nc2cnc(/C=C/c3cc(C(=O)Nc4cccc(C(F)(F)F)c4)ccc3C)cn2)cc(N2CCNCC2)n1,?,-9%[8.37 µM],16%,0.74µM*
CC(=O)NC(c1ccc(F)c(F)c1)c1nc(-c2ccccc2)cs1 (stereo unspecified),.,.,11%,.
CSc1ccc(CN2CCC(C)(Oc3ccc(F)cc3)C2)cc1 (stereo unspecified),.,.,-12%,.
Cc1nn2c(=O)cc(CSCC(=O)Nc3ccccc3F)nc2s1,?,11%,4%,10%
SMILES,Pf growth 96h,HCV inhibitor,AMA1 RON2 block,Pf growth 48h
Cc1ccc(-c2c(C#N)c(N)nc3c2CCCC3)o1,?,?,2%,10µM*
CC12CCC(C(=O)N(NC(=O)c3ccccc3Cl)C1=O)C2(C)C (stereo unspecified),-4%,-3%,12%,31%
CC(NC(=O)c1ccc(N)cc1)c1ccccc1 (stereo unspecified),-5%,1%,-11%,9%
COc1cccc(Nc2c(F)c(F)c(F)c(F)c2C(=O)O)c1,13µM*,7%,-5%,-7%
COc1ccc(Cn2nnnc2CN2CCc3ccccc32)cc1,.,5%,0%,-18%
CCC(C)C(NC(=O)c1ccccc1NC(=O)c1ccc(OC)cc1)C(=O)NCCCn1ccnc1 (stereo unspecified),?,-21%,-3%,?
CCCCN(CC)CCNC(=O)c1cc2c(=O)n(C)c3ccccc3c2s1,?,?,1%,?
CCOc1ccc(NS(=O)(=O)c2cc(NC(=O)c3ccc(C)cc3)ccc2Cl)cc1,?,7.9µM*,8%,?
Cc1cc(C)cc(NS(=O)(=O)c2csc(C(N)=O)c2)c1,?,-4%,2%,5%[0.00184 µM]
Cc1ccc([N+](=O)[O-])cc1N=Nc1c(C)[nH]n(C(N)=S)c1=O,17%,11%,100%,.
CC1CCCCN1c1ccc(N)cc1C(N)=O (stereo unspecified),-6%,8%,-9%,?
Cc1nc([N+](=O)[O-])c(Br)n1CC(=O)c1ccc(Cl)cc1,?,10µM*,-5%,.
CC(C)c1ccccc1NC(=S)NC1CCCCC1,4.7µM*,-6%,5%,?
COc1ccc(-c2cc(C(=O)Nc3ccc(O)cc3)c3ccccc3n2)cc1OC,?,?,-17%,6.6µM*
Nn1c(SCC(=O)Nc2ccc(Oc3ccccc3)cc2)nnc1C1CC1,?,7%,31%,8.3µM*
CCN(CC(=O)Nc1ccc(NC(C)=O)cc1)C(=O)c1oc2ccccc2c1C,38%,6%,20%,37%
O=C(NC(=S)N1CCN(c2ccc(F)cc2)CC1)c1ccccc1,.,.,107%,.
COc1ccc(CCNC(=O)COc2nsnc2N2CCOCC2)cc1OC,?,11%,-16%,1.9µM*
COc1ccc(N2CCN(C(=O)c3oc4ccccc4c3NC(=O)Cc3ccc(OC)c(OC)c3)CC2)cc1,38%,?,?,?
CC(=O)Nc1ccc(NC(=O)C(C)Sc2nnc(-c3cccs3)o2)cc1 (stereo unspecified),35%,3%,20%,0%
Cc1cccc(C)c1OCc1cc(C(=O)NC2CCC2)no1,2%,?,9%,?
COc1ccc2nc(SC(C(=O)c3ccccc3)c3ccccc3)nc(C)c2c1 (stereo unspecified),13µM*,?,-19%,?
CC(C)C(C(=O)NCC1CCCO1)N(C(=O)CNS(=O)(=O)c1ccc(F)cc1)C1CCCCC1 (stereo unspecified),3%,13%,-7%,-10%
C=CCn1c(Cc2c(C)[nH]c3ccccc23)nnc1SCC(=O)NCc1ccc(F)cc1,0.26µM*,0%,-4%,8.3µM*
CCOc1ccccc1OCC(=O)Nc1cccc(S(=O)(=O)N2CCCCCC2)c1,13µM*,?,-8%,?
CN(C)S(=O)(=O)c1ccc(C(=O)NCC(C)(C)CN=C2NS(=O)(=O)c3ccccc32)cc1,?,-11%,-4%,?
